Hit rate of the full screen: of about 320,000 compounds, about 2,100 (0.66%) were called active. About 53% were inconclusive and are not listed. The call rests on the fitted dose curve; in most records, active means well fitted inhibition curve with a large enough effect in the signal ratio, with a control signal flat (not every such curve was filed as active); inconclusive means small, poorly fitted or top-dose-only effect, or effect the other way, or a change in a side signal; inactive means flat fitted curve, though single readings scatter; the % refers to the signal ratio. What follows is part of a selection rich in actives, with near analogues and random picks from the rest.

We go through 87 compounds from PubChem BioAssay AID2685 (National Center for Advancing Translational Sciences (NCATS), 2010).
Potency means the concentration at half of the fitted maximal effect.

This experiment is described as follows: qHTS Assay for Lipid Storage Modulators in Drosophila S3 Cells.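 On cell number change: cells counted by Cell Tracker Red CMTPX staining in the red channel.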 On lipid storage change, negative = inhibition: on the % scale 0 is the no-effect control and ±100 the full control effect. The note with it: BODIPY lipid droplet fluorescence, 18-24 h, cells fed with added oleic acid; cell number change: measured here: cell count max response; series mostly up to 46.1 µM. In a few lines:
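Drosophila S3 cells loaded with oleic acid (400 uM, as added) and compounds at several concentrations; lipid droplets imaged by 488-nm laser-scanning cytometry, 500–530 nm intensity and object ratio to cell channel. Percent activity normalized to 20 uM Triacsin C.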
With `O=C(CN1CCN(c2ccccn2)CC1)Nc1ccccc1`, the Potency entry was “inactive” and the cell number change stood at 6.43%.
The corresponding values for `O=C(NCCCc1ccccc1)C1CC(=O)N(c2ccc3c(c2)OCCO3)C1` (configuration not stated) are “inactive” and 12.6%.
As for `Cc1ccc2nc(SCC(=O)Nc3cc(C)on3)nc(=O)n2c1`, the cell number change is 23.9% and the lipid storage change, negative = inhibition is -10.5% [at 0.0737 µM] (inactive).
On to `Cc1ccc(CS(=O)Cc2ccc(C(=O)N3CCN(c4ccccn4)CC3)o2)cc1` (configuration not stated), for which the Potency was 7.31 µM (active).
For the compound `COc1ccc(N2CCN(C(=O)Cn3c(=O)c4cccn4c4cccnc43)CC2)cc1`, the Potency entry is “inactive” and the cell number change is 25.5%.
On the same counts, the results for `O=C(NCCNC(=O)c1ccccc1O)c1ccccc1O` are 9.2 µM (active) and -28.8%.
The corresponding values for `O=c1[nH]c2ccccc2nc1/C=C/c1ccc(F)cc1` are 9.2 µM (active) and 28.9%.
On the same counts, the results for `CCOc1ccc(NC(=O)[C@@H](NC(=O)c2ccco2)C(C)C)cc1` are “inactive” and 4.17%.
As for `C=CCOc1ccccc1CN(C(=O)CCl)c1ccc2c(c1)OCO2`, the Potency was 9.2 µM (active) and the cell number change is 10.9%.
On the same counts, the results for `CC(C)n1nc(C(=O)Nc2cccc(S(=O)(=O)NCc3ccco3)c2)c2ccccc2c1=O` are “inactive” and -6.04%.
The corresponding values for `O=C(C1CCN(Cc2cccs2)CC1)N1CCN(Cc2ccc3c(c2)OCO3)CC1` are “inactive” and 20.4%.
On the same counts, the results for `O=C(CN1C(=O)COc2ccccc21)N1CCCc2ccccc21` are “inactive” and 11.3%.
`COc1cc(NC(=O)CNc2ccc(Cl)c(S(=O)(=O)N3CCOCC3)c2)cc(OC)c1`: the Potency result was “inactive” and the cell number change amounted to -14.4%.
Consider `Cc1nnc(SCc2ccc(F)cc2Cl)s1`, for which the Potency entry was “inactive” and the cell number change turned out to be -1.12%.
`CC(Sc1nccn1C)C(=O)Nc1ccccc1` (configuration not stated): the Potency entry was “inactive” and the cell number change was -8.41%.
The corresponding values for `Clc1ccc(C2=CSC3=Nc4cccc5cccc(c45)N23)cc1` are 0.13 µM (active) and -10.2%.
On the same counts, the results for `COc1ccccc1NC(=O)c1sc(Cl)nc1C` are “inactive” and 1.65%.
`N#Cc1ccccc1COC(=O)c1cc(=O)c2ccccc2o1`: the Potency result is “inactive” and the cell number change amounted to 7.26%.
In the case of `CC(C)Nc1nc(NC(C)C)nc(Nn2cnnc2)n1`, the Potency result is “inactive” and the cell number change was -7.52%.
On the same counts, the results for `CCC1CN(C(=O)N2CCC(C(=O)NCCc3ccccc3OC)CC2)c2ccccc2O1` (configuration not stated) are 6.51 µM (active) and 13.3%.
On the same counts, the results for `Nc1cc([N+](=O)[O-])ccc1Nc1ccc(O)cc1` are “inactive” and -13.9%.
On the same counts, the results for `NC(=O)c1nsc(C(=O)N(CC(=O)NC2CCCCC2)c2ccc(Cl)cc2)c1N` are 14.6 µM (active) and -2.56%.
For `COc1ccc(NS(=O)(=O)c2cccc(C(=O)N/N=C(\C)c3ccc(-n4ccnc4)cc3)c2)cc1`, the Potency entry is “inactive” and the cell number change was determined as 11.3%.
On the same counts, the results for `COc1ccc(CC(=O)NNC(=O)c2ccco2)cc1OC` are “inactive” and -12.7%.
On the same counts, the results for `COc1cccc(NC(=O)[C@@H]2CCCN2C(=O)[C@@H]2Cc3ccccc3CN2C(=O)OC(C)(C)C)c1` are “inactive” and -9.43%.
The corresponding values for `CN1/C(=C\C(=O)c2cccs2)Sc2ccccc21` are “inactive” and 18.5%.
With `CCc1c(C)nc(N)n2c(SCC(=O)N3CCN(c4ccccc4F)CC3)nnc12`, the Potency entry is “inactive” and the cell number change worked out at -1.8%.
On the same counts, the results for `CCC(C)c1ccc(S(=O)(=O)N2CCN3CCCC3C2)cc1` (configuration not stated) are “inactive” and -6.32%.
In the case of `CCc1nn(C(CC)C(=O)NCc2cccs2)c(=O)c2cc3occc3n12` (configuration not stated), the Potency entry was “inactive” and the cell number change came out at -4.96%.
On the same counts, the results for `CC(C)c1ccc2[nH]c3nc(SCC(=O)N4CCOCC4)nnc3c2c1` are “inactive” and -11.8%.
On the same counts, the results for `Cc1c(NC(=O)/C=C/c2ccc(S(=O)(=O)N3CCOCC3)cc2)c(=O)n(-c2ccccc2)n1C` are “inactive” and 8.27%.
With `COC(=O)c1cc(C(=O)N2CCc3ccccc32)cc([N+](=O)[O-])c1`, the Potency entry was “inactive” and the cell number change was 3.51%.
Take `O=C(NC1(C(=O)NC2CCCCC2)CCCCC1)c1ccc2c(c1)OCO2`: the Potency result was “inactive” and the cell number change was found to be 4.66%.
On the same counts, the results for `O=C(CN1CCN(C(=O)CNC(=O)c2ccc3c(c2)OCO3)CC1)Nc1ccccc1Cl` are “inactive” and 2.76%.
With `CC1CCCN(C(=O)CNC(=O)c2sc3ccccc3c2Cl)C1` (configuration not stated), the cell number change is 11.4% and the lipid storage change, negative = inhibition is 0.306% [at 0.0737 µM] (inactive).
As for `CCOC(=O)c1ccc(CNC(=O)C(Cc2c[nH]c3ccccc23)NC(C)=O)o1` (configuration not stated), the Potency entry is “inactive”.
For `Cc1cccc(NC(=O)CCN2CCCCC2)c1`, the Potency entry was “inactive” and the cell number change stood at 8.73%.
On the same counts, the results for `COc1cc2oc3ccccc3c(=O)c2cc1OC` are “inactive” and -9.58%.
On the same counts, the results for `COc1ccc(-n2nc([N+](=O)[O-])c(=NCCc3ccc(C)cc3)n2O)cc1` are “inactive” and -0.674%.
On the same counts, the results for `Cc1nc2ccccn2c1C(=O)c1ccccc1` are “inactive” and 15.8%.
For `CCOC(=O)CN1C(=O)C(O)(c2c(C)[nH]c3ccccc23)c2ccccc21` (configuration not stated), the Potency entry is “inactive” and the cell number change is 8.53%.
The corresponding values for `O=C(NCc1ccccc1)C1CCCN1C(=O)Nc1ccccc1[N+](=O)[O-]` (configuration not stated) are 0.731 µM (active) and 14.7%.
On the same counts, the results for `O=[N+]([O-])c1ccccc1N/N=C/c1ccccc1` are “inactive” and -10.2%.
On the same counts, the results for `Cc1ccc(S(=O)(=O)CCc2nc3ccccc3s2)cc1C` are 18.4 µM (active) and 19.6%.
In the case of `COC(=O)c1cccc(NC(=O)NC(=O)c2ccccc2Cl)c1`, the Potency result is “inactive” and the cell number change is -8.19%.
On the same counts, the results for `CCOC(=O)C(C)(C)N(Cc1cccc(C)c1)S(=O)(=O)c1ccc(Cl)c([N+](=O)[O-])c1` are 16.4 µM (active) and -21.7%.
The corresponding values for `COC(=O)c1ccc(NC(=S)N2CCCC2)cc1` are “inactive” and -8.77%.
The corresponding values for `O=C(C1CCCN(Cc2ccc(Cl)cc2)C1)N1CCCCC1` (configuration not stated) are “inactive” and 22.8%.
Regarding `COc1cc2c(cc1OC)C(c1cccc(Cl)c1Cl)CC(=O)N2` (configuration not stated), the Potency entry is “inactive” and the cell number change was -12.7%.
On the same counts, the results for `Cc1ccc(C(=O)NCC(=O)OCC(=O)Nc2ccc(Cl)cn2)cc1` are 3.66 µM (active) and -28.4%.
On the same counts, the results for `OCCN1CCN(c2cc(C(F)(F)F)nc3c(F)cccc23)CC1` are “inactive” and 16.3%.
On the same counts, the results for `CC(=O)Nc1ccc(S(=O)(=O)NCCc2ccccc2)cc1` are “inactive” and -18.3%.
`CNC(=O)/C(C#N)=C/c1c(F)cccc1Cl`: the Potency is 10.3 µM (active) and the cell number change is -9.91%.
The corresponding values for `O=C(C1=C(O)C(=O)N(CC2CCCO2)C1c1ccc(Cl)cc1)c1ccco1` (configuration not stated) are “inactive” and 18.3%.
Consider `Cc1cccc(C)c1N(CC(=O)NCc1ccccc1)C(=O)c1csnn1`, for which the Potency result was “inactive” and the cell number change was found to be -7.94%.
The corresponding values for `C=CCN(C(=O)c1csnn1)C(C(=O)NC1CCCCC1)c1ccc(F)cc1` (configuration not stated) are “inactive” and 11.7%.
As to `CS/C(=N/S(=O)(=O)c1ccc(C)cc1)c1ccccc1`, the Potency result was “inactive” and the cell number change was -26.1%.
On to `O=C(Nc1ccc(F)cc1)c1csc(Cc2ccccc2)n1`, for which the Potency result was “inactive”.
In the case of `Cc1cc(C)cc(NC(=O)CCCN2C(=O)C(c3ccccc3)Oc3cccnc32)c1` (configuration not stated), the Potency is -12%.
Turning to `CCOC(=O)N1CCN(C2=C(NS(=O)(=O)c3ccc(C)cc3)C(=O)c3ccccc3C2=O)CC1`, the Potency entry was “inactive” and the cell number change came out at -13.9%.
The corresponding values for `O=C(Cc1cccc(NC(=O)C2CCN(C(=O)CCc3ccccc3)CC2)c1)Nc1cccc(C(=O)N2CCCC2)c1` are “inactive” and -25.9%.
The corresponding values for `CCc1nc2ccc(C(=O)NCCc3ccco3)cc2nc1CC` are 6.51 µM (active) and 5.81%.
On the same counts, the results for `COC(=O)c1ccccc1NC(=O)COC(=O)CO/N=C(\C)c1ccc2c(c1)OCO2` are “inactive” and -2.37%.
As to `CC12CC3(C)CC(C)(C1)CC(C(=O)NC(=S)N1CCCC1)(C2)C3`, the Potency result is “inactive” and the cell number change came out at -0.792%.
On the same counts, the results for `Cc1c(C#N)sc(C(N)=O)c1C` are “inactive” and 10.5%.
On the same counts, the results for `CCOC(=O)/C(=N\Nc1ccc(C(C)=O)cc1)c1csc(Nc2ccccc2)n1` are 16.4 µM (active) and 17.1%.
The corresponding values for `Cc1cc2occ(CC(=O)NCc3cccs3)c2cc1C(C)C` are 1.46 µM (active) and -2.8%.
As to `COc1ccc(NC(C)=O)cc1S(=O)(=O)Nc1ccc(OCc2ccccc2)cc1`, the Potency entry is “inactive” and the cell number change came to -6.41%.
On the same counts, the results for `O=C(NCCCN1CCOCC1)c1ccc2c(c1)N(Cc1ccccc1)C(=O)c1ccccc1S2=O` (configuration not stated) are “inactive” and -4.72%.
The corresponding values for `O=C(CSc1ccccc1)Nc1nnc(C2CC2)s1` are “inactive” and 6.15%.
On the same counts, the results for `CCn1c(=Nc2ccc(N3CCOCC3)cc2)ccc2ccccc21` are 9.2 µM (active) and -184%.
For the compound `COc1ccc(S(=O)(=O)NC2CC(=O)N(c3ccc(C)c(C)c3)C2)cc1C` (configuration not stated), the Potency entry was “inactive”.
As to `Cc1cccn2c(=O)c3cc(C(=O)NCCCN4CCCC4=O)n(C)c3nc12`, the Potency entry was “inactive”.
`COc1cc(/C=C/C(=O)NC(C)(C)C)ccc1OCc1ccccc1`: the Potency was 29.1 µM (active) and the cell number change amounted to -27.6%.
The corresponding values for `C=CCC1(N(C(C)=O)c2ccccc2C)CCCCC1` are “inactive” and -21.1%.
The corresponding values for `Cc1ccc2cc(C(c3nnnn3C3CCCC3)N(Cc3ccccc3)Cc3ccco3)c(=O)[nH]c2c1` (configuration not stated) are “inactive” and -7.33%.
Turning to `COc1ccc(CN2CCCCC2C)cc1C` (configuration not stated), the Potency result was “inactive” and the cell number change was 16%.
Take `CCOc1ccc2nc(N3C(=O)/C(=C/c4ccc(Cl)cc4)NC3=S)sc2c1`: the Potency entry was “inactive” and the cell number change turned out to be 13.8%.
As to `Cn1c(=O)c2c(nc(CN3CCN(C(=O)c4ccco4)CC3)n2Cc2ccccc2)n(C)c1=O`, the Potency result is “inactive”.
For the compound `COc1ccc(OCCCC(=O)Nc2cccc([N+](=O)[O-])c2)cc1`, the Potency result was “inactive” and the cell number change is 10.1%.
On the same counts, the results for `COC(=O)C(C)N(c1ccc(C)cc1)S(=O)(=O)c1c(C)[nH]c(=O)[nH]c1=O` (configuration not stated) are 25.9 µM (active) and 6.83%.
The corresponding values for `COc1cccc(NC(=O)c2ccc(CN3CCc4ccccc4C3)cc2)c1` are “inactive” and 26.4%.
Consider `COc1ccccc1NC(=O)C1=C(C)Nc2nc(CCCO)nn2C1c1ccc2c(c1)OCO2` (configuration not stated), for which the Potency result was “inactive” and the cell number change was -2.99%.
The corresponding values for `CCOc1ccc(N2CC(C(=O)NCc3nnnn3-c3ccc(C)c(C)c3)CC2=O)cc1` (configuration not stated) are “inactive” and 12.6%.
On the same counts, the results for `CN1CCN(c2nc3ccccn3c(=O)c2C=O)CC1` are “inactive” and 25%.
On the same counts, the results for `CCCNC(=O)Cn1cnc2sc(C(=O)N3CCN(Cc4ccc5c(c4)OCO5)CC3)c(C)c2c1=O` are “inactive” and 8.92%.
On to `COc1ccccc1CNS(=O)(=O)c1c(C)[nH]c(C)c1C(=O)N1CCCCC1`, for which the Potency was 18.4 µM (active) and the cell number change was -19.3%.
